PubChem BioAssay AID1645855 (Buhrlage Lab, Dana-Farber Cancer Institute and Novartis …, 2021)
Hit rate of the full screen: of about 47,000 compounds, about 3,100 (6.6%) were called active. Rule as the data show it: active = inhibition above about 30%; inactive = the rest. Shown is part of a subset that was picked to be rich in actives.

These molecules were tested against Ubiquitin carboxyl-terminal hydrolase 17-like protein 5 (Homo sapiens) (UniProt A8MUK1) (assay: inhibitors of human USP17 deubiquitinase (AID 1645855)). Conditions: purified USP17, Ub-rhodamine cleavage fluorescence, 3 h; at 50 µM; hits give high values.
Chain of Ubiquitin carboxyl-terminal hydrolase 17-like protein 5 (Homo sapiens) (A8MUK1 whole entry, looked up): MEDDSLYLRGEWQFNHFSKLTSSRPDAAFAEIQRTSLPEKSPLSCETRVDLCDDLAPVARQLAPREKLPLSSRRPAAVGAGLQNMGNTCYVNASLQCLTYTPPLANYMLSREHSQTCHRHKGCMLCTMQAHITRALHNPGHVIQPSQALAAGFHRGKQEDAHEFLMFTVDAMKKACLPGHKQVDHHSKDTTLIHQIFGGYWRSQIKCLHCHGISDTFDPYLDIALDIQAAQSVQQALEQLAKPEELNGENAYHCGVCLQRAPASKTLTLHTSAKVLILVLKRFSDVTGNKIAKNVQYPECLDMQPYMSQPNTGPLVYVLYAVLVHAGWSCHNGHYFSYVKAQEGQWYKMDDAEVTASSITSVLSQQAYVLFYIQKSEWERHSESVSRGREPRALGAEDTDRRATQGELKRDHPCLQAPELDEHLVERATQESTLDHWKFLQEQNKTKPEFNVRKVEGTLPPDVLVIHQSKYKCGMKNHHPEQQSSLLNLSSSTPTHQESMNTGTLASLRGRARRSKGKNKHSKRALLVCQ

inhibition, inactive:
Cc1ccc(Cn2c(C)c(CNCCC3=CCCCC3)c(C(=O)O)c2C)cc1 7.92%
O=S(=O)(NCc1nc2cccnc2n1C1CC1)c1ccccc1F 9.68%
Cc1ccc(NCc2cc3c(C)nn(-c4ccccc4)c3[nH]c2=O)cc1C -32.1%
O=C(Cc1cccc(F)c1)NC1(c2nc(C3CC3)no2)CCCCC1 5.03%
CCC(C(=O)Nc1cc(=O)[nH]c2nc(CCc3ccccc3)nn12)c1ccccc1 (stereo not drawn) 2.97%
COC(=O)c1sc(-c2ccccc2)cc1NC(=O)c1ccc(C)cc1 8.72%
CCOc1ccc(C(=O)C[n+]2cc(-c3ccccc3)n3c2CCC3)cc1 3.07%
O=C(Nc1ccc2c(c1)OCO2)c1sc2cc(Cl)ccc2c1Cl -7.31%
CC/C=C\[C@@H]1O[C@H]1C1=C(C)C(=O)C2(O1)C(=O)NC(OC)(C(=O)c1ccccc1)C2O (stereo partly drawn) -4.56%
CC(=O)Nc1cccnc1-c1ccc(C(=O)Nc2ccc(C)c(C)c2)cc1 6.52%
CCn1c(SCc2cccc(C)c2)nnc1-c1cnccn1 10.7%
O=C(Cn1cccc1C(=O)c1ccccc1)NC1CCN(Cc2ccccc2)CC1 -2.81%
O=C(COC(=O)C1CCN(S(=O)(=O)c2c(Cl)cccc2Cl)CC1)Nc1ccc2c(c1)CCC2 0.533%
CCCSc1nc(NCC2CCCO2)c2c3c(sc2n1)COC(C)(C)C3 (stereo not drawn) -37.2%
Cc1cc(C)n(Cc2c(C(=O)NCc3ccc(F)cc3)noc2C)n1 -5.62%
COc1ccccc1OCCC(=O)Nc1cccc(S(=O)(=O)N(C)C)c1 9.63%
O=C(O)C1CCCN1C(=O)C1CCN(S(=O)(=O)c2ccccc2)CC1 (stereo not drawn) 0.0755%
CC(C)C(=O)Nc1nc2cc(NS(=O)(=O)c3ccccc3)ccc2s1 4.36%
COc1ccc(CNC(=O)Cn2ncc3ccc(C)cc32)cc1 16.8%
CC1CCN(c2ncc3c(n2)CCC(C(=O)NC(C)c2cccnc2)C3)CC1 (stereo not drawn) -33.2%
O=C(NCCc1ccccc1)N1CC[C@@H]2CN(Cc3cccnc3)S(=O)(=O)[C@@H]2CC1 -8.52%
CC(=O)N1CC2(CCN(C(=O)c3ccncc3)CC2)Nc2ccccc21 -3.13%
Cc1nn(C)c(C)c1CN(C(=O)Cn1cc(C(C)C)nn1)C1CC1 -1.87%
Cc1sc(NC(=O)CS(=O)(=O)c2ccc(F)cc2)c(C(N)=O)c1C -84%
COCCCN1CC(=O)N2C(c3cccc([N+](=O)[O-])c3)c3[nH]c4ccccc4c3C[C@@H]2C1=O (stereo partly drawn) -12.6%
O=C1N(c2cccc(F)c2)c2ncccc2S(=O)(=O)N1Cc1ccccc1 2.92%
CCC(=O)c1ccc(OCC(=O)Nc2ccc3c(c2)CCC3)cc1 4.25%
CN(C)CCO[C@H]1CN(C(=O)c2cccnc2)[C@@H]2CCCO[C@H]12 -13.9%
COc1ccccc1-c1nc(-c2ccc(-n3cccn3)nc2)no1 2.48%
Cc1ccc(CNC(=O)CCNc2cc(C)nc3nc(-c4cccnc4)nn23)cc1 6.35%
CCc1cccc(C)c1NC(=O)Cn1nc2ccc(C(=O)NCc3ccccc3)cn2c1=O 16.4%
COc1ccc(F)cc1-c1ccccc1CC1CNCCNC1=O (stereo not drawn) -14.6%
COc1ccc(N2CCN(Cc3cc(=O)oc4cc(O)ccc34)CC2)cc1 4.8%
COC(=O)c1cc2c(ccn2C)n1CC(=O)N1CCN(Cc2ccc3c(c2)OCO3)CC1 -63.5%
COc1ccc(C)cc1NC(=O)Cn1c(=O)nc(N(C)c2ccccc2)c2ccccc21 14.1%
O=C(CCCn1c(=O)c2ccccc2n(Cc2ccccc2F)c1=O)NC1CCCC1 21.6%
COc1ccc(S(=O)(=O)Nc2ccc(-c3ccc(OC)nn3)cc2)cc1 14.6%
COc1ccc2nc3c(cc2c1)CN(Cc1ccccc1)C(=O)O3 18.5%
CS(=O)(=O)c1cnc(N2CCCCC2)nc1C1CCN(C(=O)CCc2ccco2)CC1 5.15%
CS(=O)(=O)Nc1cccc(C#CCN)c1 -24.2%
COCCN1C[C@H]2COc3cc(OC)ccc3[C@H]2N(C(=O)c2ccc(F)cc2)CCC1=O 0.764%
O=C(O)c1ccc(-n2cc(-c3cnccn3)cn2)cc1 1.05%
CCOC(=O)c1cc(C)nc2c1c(=O)n(Cc1nc(-c3ccccc3)oc1C)c(=O)n2C -6.3%
CC(=O)N1c2ncnn2C(c2ccc(Cl)cc2)CC1c1ccc(Cl)cc1 (stereo not drawn) -2.75%
COc1cccc(CNC(=O)c2ccc(-c3cncnc3)nc2)c1 -9.04%
CC(C)N1CCN(C(=O)Cn2c(=O)n(-c3ccccc3)c3ncccc32)CC1 -9.73%
CN1CCN(c2nc3c(s2)CN(C(=O)c2ccccc2)CC3)CC1 -15.2%
Cc1ccc(NC(=O)C2CCCN(c3ncnc4onc(C)c34)C2)nc1 (stereo not drawn) 0.0336%
Cn1cc(CCNC(=O)c2cc3ccccc3[nH]2)c2cccnc21 -17.1%
COc1ccccc1CNC(=O)c1ccc(-n2nc(C)c3c2CCCC3=O)cc1 -3.98%
O=C(c1cccnc1)N1CCC(c2cccc(Cc3ccccc3Cl)n2)CC1 -11.1%
O=C(CCc1nnc2ccc(N3CCCC3)nn12)NCc1ccc(F)cc1 11.5%
CSc1ncnc2c1sc1nc(-c3ccccc3)c3c(c12)CC(C)(C)OC3 3.2%
Cc1cc(=O)n(CC(=O)Nc2ccc(F)cc2C)c(N2CCCC2)n1 16.9%
Cc1cnc(N2CC[C@@H]3[C@@H](CO[C@@H]3CNS(C)(=O)=O)C2)nc1 -4.98%
COCCNC(=O)C(Cc1ccccc1)N1Cc2ccccc2C1=O (stereo not drawn) 4.85%
COc1ccc(Cn2cc(-c3nc(C4CC4)no3)ccc2=O)cc1F -5.47%
Cc1cccc(N2CCN(C(=O)C3CCCN(S(=O)(=O)N4CCC5(CC4)OCCO5)C3)CC2)c1C (stereo not drawn) 9.89%
Cn1c(=O)c(N2CCC(C(=O)NCc3ccc(F)cc3)CC2)nc2cccnc21 16.8%
CC1=N[C@@]2(CC[C@@H]3CN(C(=O)Nc4ccccc4C)C[C@@H]32)C(=O)N1CC1CC1 -23.9%
CCOc1nc(-c2ccc(Cl)cc2Cl)nc2ccccc12 9.99%
CCOc1nc2cccnc2n(CC(=O)Nc2ccc(F)cc2F)c1=O -5.53%
COc1ccc(S(=O)(=O)N2CC(C(=O)NC3CCCCC3)C3(CCOCC3)C2)cc1 (stereo not drawn) 0.196%
CC(=O)CCCSc1ncnc2c1sc1nc(N3CCOCC3)c3c(c12)CC(C)(C)OC3 16.1%
CC1CCN(S(=O)(=O)N2CCCC(C(=O)Nc3ccccc3Cl)C2)CC1 (stereo not drawn) 1.17%
Cc1c(N2CCN(S(=O)(=O)c3ccc(C(C)C)cc3)CC2)c(=O)n(C)c(=O)n1C -2.36%
c1cc2c(cc1-c1nn[nH]n1)OCO2 -14.4%
Cn1c(CCN2CCCC2)nc2cc(NC(=O)c3cccc([N+](=O)[O-])c3)ccc21 16.8%
COC(=O)c1ccc(CN2CCN(c3cnn4cnnc4c3)CC2)cc1 0.152%
CCCN1CCN(c2ccc(C(=O)O)cc2NS(=O)(=O)c2cc(F)ccc2F)CC1 10.4%
Cc1ccc(-c2nnc(CCC(=O)O)o2)cc1 -26.7%

inhibition, active:
CC1=C(c2ccc(C)cc2)S(=O)(=O)NC1=NCc1cccc(Br)c1 46%
NC(=O)c1c(NC(=O)c2ccccc2Oc2ccccc2)sc2c1CCN(Cc1ccccc1)C2 30.4%
COc1ccc(-c2noc(-c3ccc(N(C)Cc4ccco4)nn3)n2)cc1 30.7%
CC(OC(=O)c1cn(-c2ccccc2)nc1-c1cccnc1)C(=O)Nc1cccc(S(=O)(=O)N(C)C)c1 (stereo not drawn) 41.1%
Cc1ccc(C(=O)N2CCc3cc(-c4csc(NC(=O)CNc5ccccc5)n4)ccc32)cc1 32.4%
CC(C)NC(=O)CN1C(=O)CC(C)Sc2ccc(S(=O)(=O)N3CCCCC3)cc21 (stereo not drawn) 43.8%
COc1ccc(C(NC(=O)CN(C)Cc2ccc3c(c2)OCO3)c2ccccc2)cc1 (stereo not drawn) 35.3%
Cc1c(Cl)cccc1NC(=O)CCn1cnc2ccccc2c1=O 55.3%
O=C(Cn1cccc(-c2nc(-c3ccccc3)no2)c1=O)Nc1ccccc1F 33%
COc1ccc(CC(=O)Nc2ccc3c(c2)CN(C(=O)c2ccco2)CC3)cc1 46.1%
O=c1[nH]c(-c2ccccn2)nc2c1CCN(Cc1cnn(-c3ccc(F)cc3)c1)C2 43.5%
O=S(=O)(Nc1cccc(O)c1)c1ccc2oc3ccc(S(=O)(=O)Nc4cccc(O)c4)cc3c2c1 39.1%
Cc1nnc(OCC(=O)Nc2ccc(OC(F)(F)F)cc2)c2ccccc12 77.7%
COCCn1c(=O)[nH]c2cc(C(=O)NCCNc3ccc([N+](=O)[O-])cc3C#N)ccc2c1=O 53.7%
COc1c(O)c2c(=O)cc(OC)c3c4c(OC)cc(=O)c5c(O)c(OC)c(CC(C)OC(=O)c6ccccc6)c(c(c1CC(C)OC(=O)Oc1ccc(O)cc1)c23)c54 (stereo not drawn) 39.4%
Clc1ccc2ncnc(NC3CCCCC3)c2c1 39.8%
Cn1nc(C(=O)Nc2ccc(F)cc2)c(=O)c2ccccc21 32.8%
